Only some compounds are listed: those with a hit (about 18% of all), similar ones and a draw of the others.
IL-1B inflam inh = blocks inflammasome-driven IL-1 beta release | AID 743279 | activity change, % at 57.5 µM | THP-1 LPS/ATP IL-1B secretion, AlphaLISA, 16 h; active compounds read low | actives 4.7% (n = 360,000); in the data active = activity change below about -50%; inconclusive = mostly about -30% to -49%
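THP-1 cells pretreated 1 hr with compounds (up to 57.5 uM final), then stimulated with LPS (250 ng/mL final) plus ATP (1.25 mM final); secreted IL-1B measured by AlphaLISA after 16 hr, decreased signal indicating inhibition.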
TDP1 block = TDP1 (human) enzyme inhibition. actives 0.28% (n = 350,000). AID 485290. recombinant TDP1, AlphaScreen DNA substrate cleavage. Potency, µM (series often up to 130 µM), actives largely listed as inhibitors; note: nearly all actives have a fitted effect of over 40% in size
Target sequence (Q9NUW8 whole entry, looked up): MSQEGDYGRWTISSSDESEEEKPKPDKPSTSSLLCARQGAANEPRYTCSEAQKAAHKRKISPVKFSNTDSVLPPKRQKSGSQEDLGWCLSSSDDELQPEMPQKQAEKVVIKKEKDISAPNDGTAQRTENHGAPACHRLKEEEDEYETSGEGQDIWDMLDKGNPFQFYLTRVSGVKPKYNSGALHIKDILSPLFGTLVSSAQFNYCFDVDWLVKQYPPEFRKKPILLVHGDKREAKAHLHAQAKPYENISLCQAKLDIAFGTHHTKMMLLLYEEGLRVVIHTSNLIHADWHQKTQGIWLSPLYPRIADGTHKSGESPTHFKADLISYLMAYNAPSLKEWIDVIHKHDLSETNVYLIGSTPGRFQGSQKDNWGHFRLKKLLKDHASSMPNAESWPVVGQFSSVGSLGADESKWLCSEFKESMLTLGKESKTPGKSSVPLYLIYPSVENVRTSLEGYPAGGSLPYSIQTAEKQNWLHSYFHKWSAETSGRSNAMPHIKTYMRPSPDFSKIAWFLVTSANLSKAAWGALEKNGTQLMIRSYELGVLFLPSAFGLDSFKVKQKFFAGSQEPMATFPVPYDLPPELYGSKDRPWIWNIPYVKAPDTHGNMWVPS
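E. coli-derived human Tdp1, 1 nM final. Cpd preinc 15 min RT; substrate 15 nM final, 5 min RT; AS bead mix 10 ug/ml final, 10 min RT. Signal loss = tyrosine-FITC cleavage. No-enzyme wells = max signal.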
HepG2 viability = counter-screen for TGF-b inhibitors: cytotoxicity in HepG2 cells | AID 588856 | Potency, µM (doses to about 46.1 µM), hits mostly cytotoxic | actives 0.76% (n = 410,000) | HepG2 CAGA-GFP viability, ATP luminescence, 18 h
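HepG2 CAGA-GFP cells (1000/well, DMEM with 1% FBS) received compound, then TGF-beta at 500 pg/mL final, and were incubated 18 hours at 37 degrees C. Viability was read by CellTiter-Glo luminescence. Media-only wells were set as complete cell-killing and DMSO as no toxicity.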
TGFb inhibitor = blocks TGF-b signaling. HepG2 CAGA-GFP TGF-b/SMAD3 reporter, GFP fluorescence, 18 h; TGF-beta stimulated, 500 pg/mL final. Potency, µM (top dose mostly 46.1 µM), most hits filed as inhibitors. AID 588855. actives 1.2% (n = 410,000); note: nearly all actives have a fitted effect of over 65% in size
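HEPG2 CAGA-GFP, 1000 cells/well; 2 h settle, 37 C; cpd via pin tool; TGF-b 500 pg/mL final; 18 h, 37 C; GFP imaging ex488/em500-530; %Activity normalised to -TGF-b and +DMSO controls; CRC fit, curve class.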
DT40 TDP1 CPT = DT40-hTDP1 cell growth loss with CPT; chicken DT40 Tdp1-/-;hTDP1 cells + 20 nM CPT, ATP luminescence, 48 h; Potency, µM (doses to about 46.2 µM), most hits filed as inhibitors; actives 12% (n = 420,000); note: nearly all actives have a fitted effect of over 55% in size
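Cell growth measured by CellTiter-Glo luminescence after a minimum 48 h, 37 C compound exposure with 20 nM CPT in Tdp1-knockout DT40 cells stably expressing hTDP1, seeded 400/well; qHTS titration format.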
TDP1 cell noCPT = qHTS for Inhibitors of human tyrosyl-DNA phosphodiesterase 1 (TDP1): qHTS in cells in absence of CPT. DT40 Tdp1-/- hTDP1 cells, no CPT, ATP luminescence, 48 h. Potency, µM (titrated, usually from 46.2 µM), actives largely listed as inhibitors. actives 15% (n = 420,000). AID 686978, 2013; note: nearly all actives have a fitted effect of over 55% in size
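Readout: luminescence from CellTiter-Glo after 30 min in the dark at RT. Cells: DT40 Tdp1-/- with stable hTDP1, 400/well. Exposure: compounds alone, ≥48 hr, 37 °C.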
Large screens that a line does not name were inactive. Unless noted, calls come from the whole dose curve; as a rule, active = well fitted curve in the direction sought with a large enough effect; inconclusive = small, poorly fitted or top-dose-only effect, or another doubt; inactive = no such curve, though single readings can be large; an effect the other way counts as inactive or inconclusive.

CN(C)c1ccc(NC(=O)c2sc(SCC(=O)Nc3nccs3)nc2N)cc1	DT40 TDP1 CPT inconclusive, TDP1 cell noCPT 16.4µM
Cc1ccccc1CN1C2=NCCCN2c2ccccc21	DT40 TDP1 CPT 18µM, TDP1 cell noCPT 18µM
CC(C)(C)NC(=O)C(c1ccc(-c2ccccc2)cc1)n1c(=O)c(-c2ccccc2)nc2ccccc21 (configuration not stated)	DT40 TDP1 CPT inconclusive, TDP1 cell noCPT inconclusive (no result: TDP1 block, HepG2 viability, TGFb inhibitor)
Cc1cccc(OCC(=O)Nc2cc(S(=O)(=O)N3CCOCC3)ccc2N2CCCC2)c1C	IL-1B inflam inh -81, DT40 TDP1 CPT inconclusive, TDP1 cell noCPT 16µM (no result: TDP1 block)
CC(C)[C@H](NC(=O)N1CCn2c1nc1ccccc12)C(=O)NCc1ccc(F)cc1	IL-1B inflam inh -94, TGFb inhibitor inconclusive, DT40 TDP1 CPT inconclusive
Cc1ccc(S(=O)(=O)Cc2ccc(C(=O)O)o2)cc1	TDP1 block 40µM
Cc1ccc(NC(=O)CSCC(=O)N(CCC(C)C)c2c(N)n(Cc3ccccc3)c(=O)[nH]c2=O)cc1	none
CCC(COC)Oc1cc(NCc2ccccc2)c2ncn(C(C)C)c2c1 (configuration not stated)	IL-1B inflam inh -90, TGFb inhibitor inconclusive, DT40 TDP1 CPT 26µM, TDP1 cell noCPT 18µM
O=C(CCc1nnc2n(Cc3ccccc3)c(=O)c3ccccc3n12)NCCCN1CCCCC1	none
O=C(c1cccnc1)C1CCCN(Cc2ccc3c(c2)CN(C(=O)c2cnccn2)CCO3)C1 (configuration not stated)	none (no result: IL-1B inflam inh, TDP1 block, HepG2 viability, TGFb inhibitor)
CCOC(=O)[C@]12CCC=C1N(Cc1cccc3ccccc13)C(=O)[C@H](CC(=O)NCCC(C)C)C2	IL-1B inflam inh -55, DT40 TDP1 CPT 23µM, TDP1 cell noCPT 21µM (no result: TDP1 block, HepG2 viability, TGFb inhibitor)
CSCCC(=O)Nc1cc(S(=O)(=O)N2CCOCC2)ccc1N1CCN(C)CC1	IL-1B inflam inh -72
COc1ccc(CNC(=O)c2cc3c(=O)[nH]c4ccccc4c3n2C)cc1	DT40 TDP1 CPT inconclusive
Cc1cccc(C)c1OCc1cc(C(=O)N(Cc2nccn2C)C(C)C)no1	DT40 TDP1 CPT 15µM, TDP1 cell noCPT 10µM
O=[N+]([O-])c1ccc(C=NN2CCNC2=S)o1	TGFb inhibitor inconclusive, DT40 TDP1 CPT 18µM, TDP1 cell noCPT 21µM (no result: TDP1 block)
COc1cc(-c2cc(C)c3c(OC)ccc(OC)c3n2)cc2c1OCCN(C(=O)C(C)c1n[nH]c(=O)c3ccccc13)C2 (configuration not stated)	none (no result: IL-1B inflam inh, TDP1 block, HepG2 viability, TGFb inhibitor)
Cc1cccc(CN2C(=O)CCSc3ccc(Cl)cc32)c1	DT40 TDP1 CPT inconclusive, TDP1 cell noCPT 10µM
CSCCOC(=O)C1=C(C)NC(=O)CC1c1ccccc1Cl (configuration not stated)	TGFb inhibitor inconclusive, DT40 TDP1 CPT inconclusive, TDP1 cell noCPT inconclusive
COc1cc(-c2noc(C3CC(=O)N(c4cc(C)ccc4C)C3)n2)cc(OC)c1OC (configuration not stated)	TGFb inhibitor inconclusive, DT40 TDP1 CPT 18µM, TDP1 cell noCPT 16µM (no result: IL-1B inflam inh)
Cc1c(C(=O)NCc2ccoc2)oc2ccc3c(c12)C(=O)CC(C)(C)O3	IL-1B inflam inh -51.8, DT40 TDP1 CPT 14.6µM, TDP1 cell noCPT inconclusive
Cc1ccc(C(=O)c2ccccc2C(=O)OCC(=O)Nc2ccc(SC(F)F)cc2)cc1	TGFb inhibitor inconclusive, DT40 TDP1 CPT inconclusive, TDP1 cell noCPT 18µM
CC(C)(C)c1ccc(C(=O)C2CC2)cc1	none (no result: TDP1 block)
COc1ccc2oc(=O)c(C(=O)NCCc3c(C)[nH]c4ccc(Br)cc34)cc2c1	none (no result: IL-1B inflam inh, DT40 TDP1 CPT, TDP1 cell noCPT)
CCCCNC(=O)c1cc2n(n1)C(C(F)(F)F)CC(c1ccccc1)N2 (configuration not stated)	none
CC1=C(C(=O)OC(C)C)C(c2ccccc2Cl)CC(=O)N1 (configuration not stated)	DT40 TDP1 CPT 21µM, TDP1 cell noCPT 12µM
CCCOc1ccccc1C1CC(=O)NC(C)=C1C(=O)OCC(C)C (configuration not stated)	TGFb inhibitor inconclusive, DT40 TDP1 CPT 21µM, TDP1 cell noCPT 16µM
O=C(Nc1ccc(O)cc1)c1cc2n(n1)C(C(F)(F)F)CC(c1ccco1)N2 (configuration not stated)	TGFb inhibitor inconclusive, DT40 TDP1 CPT 9.2µM, TDP1 cell noCPT 7.3µM
CC(C)Cn1c(N)c(C(=O)COC(=O)c2c(F)cccc2F)c(=O)n(C)c1=O	none
CC(=O)N1CCN(C(=O)c2cccc(NS(=O)(=O)c3ccc(Br)cc3)c2)CC1	none (no result: TDP1 block)
O=C(/C=C/c1ccc(Cl)cc1Cl)N(Cc1ccc(Cl)cc1)C1CCS(=O)(=O)C1 (configuration not stated)	DT40 TDP1 CPT inconclusive, TDP1 cell noCPT 16µM
CCCCCCN1C[C@H](O)[C@@H](n2cc(COC(=O)c3ccccc3)nn2)C[C@@H]1c1ccc(Cl)cc1	TGFb inhibitor inconclusive, DT40 TDP1 CPT inconclusive, TDP1 cell noCPT inconclusive (no result: TDP1 block)
O=C(CN1CCOCC1)Nc1ncc(Cc2cccc3ccccc23)s1	TGFb inhibitor inconclusive, TDP1 cell noCPT inconclusive
COCCn1c(SCc2nc3ccccc3s2)nc2ccccc21	DT40 TDP1 CPT inconclusive, TDP1 cell noCPT inconclusive
COC(=O)[C@]12CCCCC=C1N(CCc1ccc(OC)c(OC)c1)C(=O)[C@H](CC(=O)N1CCCCC1)C2	DT40 TDP1 CPT inconclusive, TDP1 cell noCPT inconclusive (no result: TDP1 block, HepG2 viability, TGFb inhibitor)
CCOc1ccc(CCNC(=O)COC(=O)C2=NNC(=O)CC2)cc1OCC	none
COC(=O)c1cc(NCc2c(F)cccc2Cl)ccc1N1CCOCC1	TGFb inhibitor inconclusive, DT40 TDP1 CPT inconclusive
COC(=O)C1=C(C)NC(=O)CC1c1ccccc1F (configuration not stated)	none
COc1ccccc1CCC(=O)Nc1cc(S(=O)(=O)N2CCOCC2)ccc1N1CCCC1	DT40 TDP1 CPT inconclusive, TDP1 cell noCPT 29µM
Cc1cccn2cc(COc3ccc(-c4ccccc4)cc3)nc12	TDP1 cell noCPT 12µM

High-throughput results deposited in PubChem by National Center for Advancing Translational Sciences (NCATS).
